PostGolgi yeast: phenotypic screen on post-Golgi transport, primary screen | post-Golgi transport phenotypic cell assay | inhibition, % at 10 µM | 98,000 tested, 0.9% active | AID 739, 2007;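 also: yeast cells grown in 1536-well plates; yeast grown about 18 h at 30C before absorbance read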
CYP2C9 inh: blockers of cytochrome P450 2C9 activity – biochemical, luminescence, ADME assay, primary screen; CYP2C9 Supersomes, luciferin-H conversion; inhibition, % at 5 µM; 96,000 tested, 20% active; AID 777, 2007;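 active = blocking of liver enzyme CYP2C9 beyond about 50% at 5 µM, limit read from the data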
Target sequence (P11712 whole entry, looked up): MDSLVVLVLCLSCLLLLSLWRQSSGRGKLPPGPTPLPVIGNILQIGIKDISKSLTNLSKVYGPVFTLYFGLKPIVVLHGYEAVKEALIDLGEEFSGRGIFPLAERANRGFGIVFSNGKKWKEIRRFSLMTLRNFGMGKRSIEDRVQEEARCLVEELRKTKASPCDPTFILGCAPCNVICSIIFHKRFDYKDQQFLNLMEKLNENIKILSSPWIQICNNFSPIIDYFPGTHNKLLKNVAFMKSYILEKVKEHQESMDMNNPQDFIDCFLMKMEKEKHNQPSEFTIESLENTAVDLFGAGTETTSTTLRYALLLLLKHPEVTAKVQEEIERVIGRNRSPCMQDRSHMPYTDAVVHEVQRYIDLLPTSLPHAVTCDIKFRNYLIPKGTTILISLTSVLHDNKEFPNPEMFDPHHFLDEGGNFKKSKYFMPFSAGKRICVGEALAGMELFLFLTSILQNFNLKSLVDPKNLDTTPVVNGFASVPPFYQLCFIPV
PostGolgi ctrl: growth inhibition of yeast control strain, primary screen, counter-screen for post-Golgi transport modulator project. efflux-deficient yeast background strain, growth absorbance A615, 16 h. 98,000 tested, 5% active. inhibition, % at 10 µM
CYP2C19 activ: human CYP2C19 activators, primary screen, biochemical, luminescence; Cytochrome P450 2C19 (Homo sapiens), P33261; recombinant CYP2C19, luciferin-H EGE luminescence; hits give high values; 0 = fully inhibited enzyme, 1 = untreated enzyme; activation factor at 5 µM; 96,000 tested, under 10 active; AID 1025, 2008;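 active = activation factor of at least 2 at 5 µM in the primary screen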;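 also: 0 = wells with 2.5 mM tranylcypromine and 1 = vehicle-only wells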
CYP2C9 act: human CYP2C9 activators, primary screen, biochemical, luminescence; recombinant CYP2C9, luciferin-H conversion; hits give high values; factor 1 = untreated enzyme, 0 = blocked; Cytochrome P450 2C9 (Homo sapiens), P11712; activation factor at 5 µM; 96,000 tested, 1.4% active;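 active = activation factor of 2 or more for CYP2C9 at a 5 µM dose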;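 also: 0 = sulfaphenazole-blocked wells and 1 = vehicle-only wells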
CYP2C19 inh: blockers of cytochrome P450 2C19 activity – biochemical, luminescence, ADME assay, primary screen. CYP2C19 Supersomes, luciferin-H EGE luminescence, 30 min. 96,000 tested, 21% active. P33261. inhibition, % at 5 µM;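 active = CYP2C19 inhibition above a set limit at 5 µM in the primary screen, cut at about 50% in these data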;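 also: plate controls were negative control wells for no effect and 2.5 mM tranylcypromine positive control for full effect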
* marks the source's active call; other numbers are inactive results; · = no result given. Sampled rows, rich in hits. Any-hit rate of the full collection: about 32%. Rule as the data show it, unless noted: active = inhibition above about 30%; inactive = the rest.

SMILES	PostGolgi yeast	CYP2C9 inh	PostGolgi ctrl	CYP2C19 activ	CYP2C9 act	CYP2C19 inh
Cc1ccc(C)n1-c1cc(S(=O)(=O)N2CCOCC2)ccc1N1CCCC1	5.7	46.5	-4.3	0.8	0.5	18.7
c1cnc2c(OCc3nc4ccccc4[nH]3)cccc2c1	0.5	11.6	-7.0	0.1	0.9	94.8*
O=C(CCC1(C(=O)O)CCC(=O)NC1)NCc1ccccc1 (stereo not drawn)	0.6	-3.7	7.6	1	1	3.3
Cc1nn2c(-c3ccncc3)nnc2c2ccccc12	11.4	25.5	63.8*	0.1	0.7	85.2*
CC(=O)OC1CCC2(C)C(COc3ccc4ccc(=O)oc4c3)C(C)(O)CCC2C1(C)C (stereo not drawn)	-14.9	52.8*	13.3	0.8	0.5	21.3
CC(C)c1nc(N2CCOCC2)c(C#N)c2c1CCCC2	-4.8	41.5	10.5	0.2	0.6	80.3*
Cc1ccc(N2C(=O)CSCC2=O)cc1	1.2	-24.0	6.1	1.1	1.2	-9.2
CC(O)CN(Cc1cccc(Cl)c1)CC(C)O (stereo not drawn)	-1.4	-22.1	4.5	1.1	1.2	-6.8
CC1CCCC(C)N1C(=O)CSc1nnc(NC(=O)c2cccs2)s1 (stereo not drawn)	-8.2	25.2	10.7	0.9	0.7	8.7
Cc1cc(S(=O)(=O)Nc2ccccc2C)ccc1F	6.4	·	21.8	·	·	·
COCCNC(=O)c1c(CSc2ccc(F)cc2)noc1C(=O)NCc1ccccc1	-3.4	5.6	14.0	0.9	0.9	12.6
Cc1occc1-c1nnc(SCC(=O)NCCc2ccccc2)n1Cc1ccccc1	2.8	54.6*	-0.9	0.7	0.5	32.1
Cc1cc2c(cc1C)CSC(c1ccccc1OC(=O)C(C)C)SC2	-1.3	4.9	3.7	1	1	-0.7
Cc1ccc(C(CC(N)=O)c2ccco2)cc1 (stereo not drawn)	0.2	0.1	-3.3	0.8	1	15.6
N#Cc1ccc(C(=O)NCC(c2ccco2)N2CCCCC2)cc1 (stereo not drawn)	3.9	16.5	-3.4	1	0.8	3.2
NC(=O)c1ccc([N+](=O)[O-])cc1SCc1ccccc1	8.0	23.7	13.7	0.7	0.8	29.4
CCOc1cccc(OCCCCn2ccnc2)c1	3.5	88.7*	1.5	0	0.1	98.8*
CCC(=O)Oc1ccc(C(=O)Nc2cccc(C(=O)c3ccccc3)c2)cc1	1.7	72.9*	2.8	0.3	0.3	71.2*
C=CCn1c(NC(=O)c2ccco2)c(S(=O)(=O)c2ccccc2)c2nc3ccccc3nc21	·	66.2*	·	0.8	0.3	21.2
O=C(c1ccccc1Cl)N(C(=O)c1ccccc1Cl)c1nccc(-c2cccs2)n1	-13.7	76.8*	10.6	0.6	0.2	35.3
COc1cc(Cn2c(C(=O)O)cc3sccc32)cc(OC)c1OC	-2.1	41.0	9.7	0.3	0.6	71.4*
O=C(c1ccccc1)C(Sc1ncn[nH]1)c1ccccc1 (stereo not drawn)	3.7	·	4.8	·	·	·
CCOC(=O)c1sc(NC(=O)Cn2nnc3sc4c(c3c2=O)CCCC4)nc1C	-2.7	55.0*	26.5	0.7	0.4	25.7
O=C(NCCc1ccccc1)c1cc(-c2ccc3c(c2)OCO3)on1	-8.4	20.7	-2.4	1	0.8	3.4
CC(C)C(=O)Nc1cccc(C(=O)Nc2ccccc2C(=O)O)c1	-2.2	83.4*	-1.5	1	0.2	-4.8
C=CCn1c(SCC(=O)Nc2sccc2C(N)=O)nc2sc(CC)cc2c1=O	3.7	66.1*	17.9	0.7	0.3	34.1
O=C(Cn1ncc2c(=O)oc3ccccc3c21)NCCC1=CCCCC1	1.9	24.5	19.1	0.4	0.8	59.3*
COc1ccc(CC(=O)OCC(=O)NC(=O)NC2CCCCC2)cc1	3.3	55.6*	-1.6	0.9	0.4	11.8

Screens deposited in PubChem by several laboratories.
